Laboratory results as given in PubChem BioAssay (NCATS).
Records with an inconclusive call do not appear. The source made the active and inactive calls. Calls come from the whole dose curve; as a rule, active = well fitted curve in the direction sought with a large enough effect; inconclusive = small, poorly fitted or top-dose-only effect, or another doubt; inactive = no such curve, though single readings can be large or run the other way.

target: phosphoglycerate mutase (Leishmania major) (UniProt Q4Q090); experiment: qHTS Validation Assay to Find Inhibitors of Phosphoglycerate Mutase (AID 504548); details: biochemical enzyme activity; series mostly up to 57.5 µM; activity change, negative = inhibition: at the top concentration
Sequence (Q4Q090 1-553): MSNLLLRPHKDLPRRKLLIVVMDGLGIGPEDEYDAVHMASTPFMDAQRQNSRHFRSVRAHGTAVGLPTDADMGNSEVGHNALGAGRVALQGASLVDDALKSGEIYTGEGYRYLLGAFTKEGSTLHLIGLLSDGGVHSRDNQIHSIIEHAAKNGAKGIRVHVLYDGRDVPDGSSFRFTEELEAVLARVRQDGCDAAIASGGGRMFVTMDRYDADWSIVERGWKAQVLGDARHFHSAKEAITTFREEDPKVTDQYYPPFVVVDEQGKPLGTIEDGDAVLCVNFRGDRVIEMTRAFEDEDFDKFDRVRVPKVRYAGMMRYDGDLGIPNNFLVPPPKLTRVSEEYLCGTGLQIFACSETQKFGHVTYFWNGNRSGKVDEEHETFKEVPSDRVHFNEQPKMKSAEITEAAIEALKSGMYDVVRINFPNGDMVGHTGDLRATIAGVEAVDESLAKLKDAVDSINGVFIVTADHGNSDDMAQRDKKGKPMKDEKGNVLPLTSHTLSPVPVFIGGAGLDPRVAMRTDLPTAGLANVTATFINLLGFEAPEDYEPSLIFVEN
Source text: NIH Molecular Libraries Probe Production Network [MLPCN]
NIH Chemical Genomics Center [NCGC]
PI Name: Malcolm Walkinshaw, University of Edinburgh
Several species of the Trypanosomatidae family of parasitic protozoans cause a spectrum of diseases throughout the tropical and subtropical world. Sleeping sickness, caused by two subspecies of Trypanosoma brucei, is endemic to areas of sub-Saharan Africa, while Chagas disease, a manifestation of Trypanosoma cruzi infection, is prevalent throughout Central and South America. In addition, many species of Leishmania are responsible for a range of cutaneous and visceral diseases, causing ulcers, destructive lesions and kalaazar, a lethal infection of the viscera. Collectively, these organisms infect 30 million people worldwide (~500 million live in endemic areas), and account for ~130,000 deaths annually. Given their debilitating and prevalent nature, trypanosomatid parasites impose a heavy medical, economic and social burden on entire populations, primarily in the developing world. The problem is further exacerbated by the fact that existing treatments have progressed little in the past 50 years, and current drugs show high toxicity and poor efficacy.
Blood-stream stages of T. brucei are entirely dependent on glycolysis as a source of ATP, and the tricarboxylic acid cycle and oxidative phosphorylation are both repressed. Glycolysis in axenically cultured T. cruzi, representing the intracellular pathogenic stage, is also essential for these parasites. […] Previous studies have shown that the glycolytic enzyme, phosphoglycerate mutase (PGAM), is a viable target for drugs to kill these parasites. […] Furthermore, the cobalt centers present within PGAM are only found in trypanosomatid and plant PGAMs, and are known to be required for activity, thereby providing an additional target. Moreover, trypanosomatid PGAMs are completely different from the enzyme that performs the same function in humans: the parasite and host enzymes share no structural or even mechanistic features; specificity is therefore unlikely to be an issue.
NCGC Assay Protocol Summary:
Briefly, 3ul of substrate buffer (all columns) are dispensed into Greiner white solid bottom 1536-well assay plates. Compounds are then transferred via Kalypsys pin tool equipped with 1536-pin array (10nl slotted pins, V&P Scientific, San Diego, CA). Following addition of compound, 1ul of Lm PGAM (1.25nM final concentration, columns […]) is added to initiate the reaction; columns 3-4 receive only TEA buffer as negative controls. The plates are then incubated at room temperature for 45 minutes. Kinase-GloPlus reagent is added (2ul) and plates incubated for 10 minutes, before being transferred to a ViewLux high-throughput CCD imager (PerkinElmer) wherein single end-point measurements of luminescence are acquired using a clear filter. All reagents are diluted in an assay buffer consisting of 100 mM TEA (pH 7.6), 5 mM MgCl2 and 0.01% Tween-20.
% is set by controls: 0 for no effect and ±100 for the full control effect.

Row | Structure (SMILES) | activity change, negative = inhibition
1 | NC(=O)c1cn(Cc2c(F)cccc2F)nn1 | 13% (inactive)
2 | CC(C)[N+](C)(CCOC(=O)C1c2ccccc2Oc2ccccc21)C(C)C | -5.47% (inactive)
3 | Cc1ccc(Cl)c(Nc2ccccc2C(=O)O)c1Cl | 7.82% (inactive)
4 | O=C(O)CN(CCN(CC(=O)O)CC(=O)O)CCN(CC(=O)O)CC(=O)O | 0.788% (inactive)
5 | Nc1c2c(nc3ccccc13)CCCC2O (stereo not given) | 15.1% (inactive)
6 | COc1ccc(CN(CCN(C)C)c2ccccn2)cc1 | 2.08% (inactive)
7 | C[C@]12CC[C@@H]3c4ccc(O)cc4C[C@@H](CCCCCCCCCS(=O)CCCC(F)(F)C(F)(F)F)[C@H]3[C@@H]1CC[C@@H]2O (stereo not given in full) | -2.95% (inactive)
8 | CCc1cccc(N(C)C(N)=Nc2cccc3ccccc23)c1 | 9.85% (inactive)
9 | COCC(=O)O[C@]1(CCN(C)CCCc2nc3ccccc3[nH]2)CCc2cc(F)ccc2[C@@H]1C(C)C | 0.0993% (inactive)
10 | COC(=O)[C@@H](N)Cc1ccc(O)c(O)c1 | -4.27% (inactive)
11 | CCCCNC(=O)NS(=O)(=O)c1ccc(C)cc1 | 2.99% (inactive)
12 | CC(C)NCC(O)c1cc(O)cc(O)c1 (stereo not given) | 10.7% (inactive)
13 | COCCOC(=O)C1=C(C)NC(C)=C(C(=O)OC(C)C)C1c1cccc([N+](=O)[O-])c1 (stereo not given) | 1.13% (inactive)
14 | CC(=O)[C@]1(O)Cc2c(O)c3c(c(O)c2[C@@H](O[C@H]2C[C@H](N)[C@H](O)[C@H](C)O2)C1)C(=O)c1ccccc1C3=O | -11.3% (inactive)
15 | CN1C(=O)CC[C@H]1c1cccnc1 | -0.241% (inactive)
16 | CC(=O)[C@@]1(O)CC[C@H]2[C@@H]3CCC4=CC(=O)CC[C@]4(C)[C@H]3CC[C@@]21C | 0.3% (inactive)
17 | Cc1nnc(SCC2=C(C(=O)O)N3C(=O)[C@@H](NC(=O)Cn4cnnn4)[C@H]3SC2)s1 | 0.527% (inactive)
18 | CCN1CCc2nc(N)oc2CC1 | 12.1% (inactive)
19 | CCOC(=O)C1=C(C)NC(C)=C(C(=O)OC)C1c1cccc([N+](=O)[O-])c1 (stereo not given) | 1.39% (inactive)
20 | c1ccc2c(c1)CCCC2C1=NCCN1 (stereo not given) | 0.918% (inactive)

Row | Structure (SMILES) | activity change, negative = inhibition
21 | NC(=O)N1c2ccccc2C=Cc2ccccc21 | 0.0901% (inactive)
22 | C[N+](C)(C)CCOC(=O)CCC(=O)OCC[N+](C)(C)C | 5.12% (inactive)
23 | CC(=O)OCC1=C(C(=O)O)N2C(=O)[C@@H](NC(=O)Cc3cccs3)[C@H]2SC1 | 1.02% (inactive)
24 | CCc1c(C)[nH]c2c1C(=O)C(CN1CCOCC1)CC2 (stereo not given) | 2.42% (inactive)
25 | CN(C(=O)CCCOc1ccc2[nH]c(=O)ccc2c1)C1CCCCC1 | -2.78% (inactive)
26 | CCCOc1ccccc1-c1nc2n[nH]nc2c(=O)[nH]1 | 5.87% (inactive)
27 | CN(C)CCOC(=O)COc1ccc(Cl)cc1 | -11.4% (inactive)
28 | CC(C)(C)NCC(O)c1cc(O)cc(O)c1 (stereo not given) | -3.51% (inactive)
29 | C[N+](C)(C)CCCCCCCCCC[N+](C)(C)C | 18.9% (inactive)
30 | NC(Cc1ccc(Cl)cc1)C(=O)O (stereo not given) | 0.012% (inactive)
31 | c1cc(CN2CCCCC2)cc(OCCCNc2nc3ccccc3s2)c1 | -7.32% (inactive)
32 | CC1=NS(=O)(=O)c2cc(Cl)ccc2N1 | 1.13% (inactive)
33 | Cc1cc(C)c(/C=C2\C(=O)Nc3ccccc32)[nH]1 | -0.616% (inactive)
34 | O=c1[nH]c(=O)n([C@H]2C[C@H](O)[C@@H](CO)O2)cc1Br | -0.537% (inactive)
35 | NCCCNCCSP(=O)(O)O | -2.24% (inactive)
36 | CC(C(=O)O)c1ccc(CC2CCCC2=O)cc1 (stereo not given) | -0.819% (inactive)
37 | CC(C)(C)c1ccc(C(=O)CCCN2CCC(OC(c3ccccc3)c3ccccc3)CC2)cc1 | 3.38% (inactive)
38 | CCN(CC)CCOCCOC(=O)C1(c2ccccc2)CCCC1 | 9.55% (inactive)
39 | COCCCC/C(=N\OCCN)c1ccc(C(F)(F)F)cc1 | -3.61% (inactive)
40 | N[C@@H](COP(=O)(O)O)C(=O)O | -2.98% (inactive)
